Values joined by “and” are separate entries in the source; they are usually repeats but may differ in a detail not shown here. Identical values can stand only once. Results filed as inconclusive are left out. Active and inactive are the calls of the source. Unless noted, the call rests on the fitted dose curve; in most records, active means well fitted cell-killing curve with a large enough effect; inconclusive means small, poorly fitted or top-dose-only effect; inactive means flat fitted curve, though single readings scatter.
Tests used:
[1] = Cell Viability - LYMP2-019 (AID 973);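 further: 0% = DMSO alone and full effect = 92 µM tetraoctylammonium bromide; nearly all actives have a fitted effect of over 55% in size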
Outline: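 AC50 values come from Hill-equation modelling of qHTS concentration-response curves, where viability is measured as luciferase-based ATP luminescence in the lymphoblastoid line after 24 hr compound exposure in complete culture medium.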

[2] = Cell Viability - LYMP2-021 (AID 974);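 further: compound exposure lasts 24 hours at 37 °C; on the % scale 0 is the no-effect control and ±100 the full control effect; nearly all actives have a fitted effect of over 55% in size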
Outline: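 In qHTS format, compounds are tested against 2500 lymphoblastoid cells per well for 24 h; viable cell number is inferred from ATP-driven luciferase light, and Hill-equation fitting yields AC50 values.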

[3] = Cell Viability - LYMP2-023 (AID 975);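 further: cellular ATP measured by luciferase luminescence as viability proxy; series mostly up to about 92 µM; plate controls were DMSO only for no effect and 92 µM tetraoctylammonium bromide control for full effect; nearly all actives have a fitted effect of over 55% in size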
Outline: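 In this qHTS, ATP-based luciferase luminescence (CellTiter-Glo) is quantified in human lymphoblastoid cells after 24 hr compound treatment at 37 C; tetraoctylammonium bromide serves as positive control. Concentration-response curves are Hill-fitted to give AC50.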

[4] = Cell Viability - LYMP2-025 (AID 976);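 further: series mostly up to about 92 µM; plate controls were DMSO only for no effect and tetraoctylammonium bromide control for full effect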
Outline: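 Luminescent ATP readout after 24 hr treatment of a human lymphoblastoid line (LYMP2-025, 2500 cells/well, 37 C). Reagent developed 30 min at room temperature; AC50 fitted with the Hill equation.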

[5] = Cell Viability - LYMP2-002 (AID 977);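 further: series mostly up to about 92 µM; compound exposure lasted 24 h at 37 °C; plate controls were DMSO only for no effect and 92 µM tetraoctylammonium bromide for full effect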
Outline: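 Human lymphoblastoid cells (2500/well) in complete medium were preincubated 5 hr at 37 C, then exposed to compounds for 24 hr at 37 C. Intracellular ATP was read by CellTiter-Glo luminescence; AC50 came from Hill-equation concentration-response fits.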

[6] = Cell Viability - LYMP2-007 (AID 979);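 further: cells exposed to compound for 24 h before reading; 0% = DMSO only and the negative end = 92 µM tetraoctylammonium bromide; nearly all actives have a fitted effect of over 60% in size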
Outline: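 Measured via luciferase-based ATP quantitation: lymphoblastoid cells, 24 hr compound exposure at 37 C, AC50 from Hill fits.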

[7] = Cell Viability - LYMP2-008 (AID 980); further: on the % scale 0 is the no-effect control and ±100 the full control effect; nearly all actives have a fitted effect of over 60% in size
Outline: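 Measured: ATP-dependent luminescence, proportional to viable cell number, in human lymphoblastoid cells treated 24 hr with compound in complete culture medium. Values are AC50s from Hill-equation modelling of qHTS titrations.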

[8] = Cell Viability - LYMP2-010 (AID 981); further: on the % scale 0 is the no-effect control and ±100 the full control effect; nearly all actives have a fitted effect of over 55% in size
Outline: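 This 24 hr viability screen uses LYMP2-010 lymphoblastoid cells, quantifies ATP via luciferase luminescence, and derives AC50 from Hill fits of qHTS concentration-response data.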

[9] = Cell Viability - LYMP2-014 (AID 983);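 further: series mostly up to about 92 µM; plate controls were DMSO only for no effect and 92 µM tetraoctylammonium bromide for full effect; nearly all actives have a fitted effect of over 50% in size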
Outline: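 Quantitative HTS in lymphoblastoid cells: 24 hr compound exposure, then CellTiter-Glo ATP luminescence. Positive control was tetraoctylammonium bromide, 6.4pM to 92 uM.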

[10] = Cell Viability - LYMP2-016 (AID 984)
Outline: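 Acute toxicity in a Coriell human lymphoblastoid line is scored as loss of intracellular ATP over 24 h of treatment in complete medium. CellTiter-Glo signal is fitted across concentrations with the Hill equation to give AC50.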

[11] = Cell Viability - LYMP2-018 (AID 985);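 further: plate controls were DMSO only for no effect and tetraoctylammonium bromide at 92 µM for full effect; nearly all actives have a fitted effect of over 50% in size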
Outline: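 In this qHTS viability assay, cells are treated for 24 hr and cellular ATP is quantified by luciferase-based luminescence, with tetraoctylammonium bromide as positive control.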

[12] = Cell Viability - LYMP2-020 (AID 986)
Outline: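 Cells at 2500 per well receive a 24 hr compound exposure at 37 C. Viability is measured as ATP-dependent luciferase luminescence, with AC50 modeled from qHTS concentration-response curves.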

[13] = Cell Viability - LYMP2-022 (AID 987)
Outline: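 In this qHTS cytotoxicity screen, compound titrations were incubated 24 hr at 37 C with human lymphoblastoid cells in complete medium. Luciferase-based ATP luminescence provided the viability signal.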

[14] = Cell Viability - LYMP2-024 (AID 988);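 further: plate controls were DMSO only for no effect and 92 µM tetraoctylammonium bromide for full effect; nearly all actives have a fitted effect of over 60% in size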
Outline: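 Cells at 2500 per well received compound for 24 hr after a 5 hr settling period. Viability was scored by CellTiter-Glo luminescence, with AC50 from Hill fits.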

[15] = Cell Viability - LYMP2-026 (AID 989); further: on the % scale 0 is the no-effect control and ±100 the full control effect; nearly all actives have a fitted effect of over 50% in size
Outline: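 Acute toxicity screen in complete culture medium, with 24 hr compound exposure at 37 C. Viability read as cellular ATP via luciferase reaction, with tetraoctylammonium bromide (6.4pM to 92 uM) as positive control.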

[16] = Cell Viability - LYMP1-002 - Assay at 24 hr (AID 993); further: on the % scale 0 is the no-effect control and ±100 the full control effect
Outline: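 Viability was judged from intracellular ATP using a luciferase read-out, following a 24-hour compound incubation at 37 C of lymphoblastoid cells seeded at 2500 per well. Concentration-response data were fitted to the Hill equation for AC50.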

[17] = Cell Viability - LYMP1-002 - Assay at 40 hr (AID 994);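 further: 0% = DMSO only and full inhibition = 92 µM tetraoctylammonium bromide; nearly all actives have a fitted effect of over 60% in size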
Outline: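 Concentration-dependent ATP loss after 40 hr treatment at 37 C defined toxicity; AC50 values were obtained by fitting the standard Hill equation.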

[18] = target: Bile acid receptor (Homo sapiens) (UniProt Q96RI1); assay: qHTS assay for small molecule antagonists of farnesoid X receptor signaling (AID 588526; calls by dose curve; further: on the % scale 0 is the no-effect control and ±100 the full control effect)
Outline: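 Beta-lactamase reporter antagonist mode: HEK293T FXR-UAS-bla cells, titrated compound, CDCA stimulation, 16 h 37 C, CCF4 dye 2 h RT. Data normalized to CDCA 50 uM and DMSO; Hill-fit IC50.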

[19] = target: Glucocorticoid receptor (Homo sapiens) (UniProt P04150); assay: qHTS assay for small molecule agonists of glucocorticoid receptor signaling (AID 588532; active means well fitted curve in the direction sought with a large enough effect in the signal ratio, with a control signal flat; the % refers to the signal ratio;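 further: 100% = dexamethasone at 0.1 µM and 0% = DMSO only wells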); details: HeLa MMTV-bla, beta-lactamase ratio, agonist, 18 h; stronger effect = higher value; percent of dexamethasone control, DMSO zero
Outline: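 Quantitative HTS using CellSensor MMTV-bla HeLa cells in charcoal/dextran-treated serum; compounds tested up to 92 uM. After 18 h at 37 C, CCF4 dye reported reporter induction.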

[20] = target: Glucocorticoid receptor (Homo sapiens) (UniProt P04150); assay: qHTS assay for small molecule antagonists of glucocorticoid receptor signaling (AID 588533; active means well fitted inhibition curve with a large enough effect in the signal ratio, with a control signal flat, not every such curve was filed as active; the % refers to the signal ratio;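 further: cells stimulated with 2 nM dexamethasone as agonist; on the % scale 0 is the no-effect control and ±100 the full control effect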)
Outline: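 Antagonist-mode qHTS: compound titrations added to GRE-bla HeLa cells, then dexamethasone 2 nM final; 18 h, 37 C. CCF4 FRET fluorescence normalized to dexamethasone and DMSO; IC50 from Hill fit.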

[21] = qHTS assay for small molecule antagonists of peroxisome proliferator-activated receptor delta signaling (AID 588535); details: HEK293T PPARd-UAS-bla, beta-lactamase FRET ratio, 18 h; 460 nm channel;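 further: cells co-treated with a PPAR-delta agonist as stimulator during compound exposure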
Outline: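 Antagonist-mode qHTS using GeneBLAzer PPAR-delta-UAS-bla HEK293T cells; compound exposure 18 hrs at 37 C over a titration. Ratiometric CCF4 fluorescence at 460/530 nm; concentration-response points fitted to the Hill equation.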

Sequence of Glucocorticoid receptor (Homo sapiens) (P04150 whole entry, looked up): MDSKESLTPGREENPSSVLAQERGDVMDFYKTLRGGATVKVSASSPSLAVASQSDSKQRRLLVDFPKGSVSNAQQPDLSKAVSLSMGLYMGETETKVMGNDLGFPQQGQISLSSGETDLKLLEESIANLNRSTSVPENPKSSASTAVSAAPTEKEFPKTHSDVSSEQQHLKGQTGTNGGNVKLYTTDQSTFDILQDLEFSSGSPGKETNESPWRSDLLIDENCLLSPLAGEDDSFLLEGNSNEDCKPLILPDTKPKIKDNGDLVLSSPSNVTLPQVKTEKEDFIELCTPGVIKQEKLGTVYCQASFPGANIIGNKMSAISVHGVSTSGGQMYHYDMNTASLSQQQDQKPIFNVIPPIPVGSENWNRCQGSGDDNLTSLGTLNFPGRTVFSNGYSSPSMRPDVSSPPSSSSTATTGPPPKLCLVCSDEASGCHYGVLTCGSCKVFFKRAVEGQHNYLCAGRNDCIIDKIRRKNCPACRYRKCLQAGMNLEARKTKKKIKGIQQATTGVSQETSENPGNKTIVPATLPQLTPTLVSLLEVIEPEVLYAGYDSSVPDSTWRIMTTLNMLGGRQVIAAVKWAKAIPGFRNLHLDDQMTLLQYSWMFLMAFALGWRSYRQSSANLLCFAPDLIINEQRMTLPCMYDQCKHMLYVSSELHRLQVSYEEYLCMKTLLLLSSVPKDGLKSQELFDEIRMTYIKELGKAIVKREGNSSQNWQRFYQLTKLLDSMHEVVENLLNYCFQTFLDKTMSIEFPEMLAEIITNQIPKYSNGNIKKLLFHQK
Sequence of Bile acid receptor (Homo sapiens) (Q96RI1 whole entry, looked up): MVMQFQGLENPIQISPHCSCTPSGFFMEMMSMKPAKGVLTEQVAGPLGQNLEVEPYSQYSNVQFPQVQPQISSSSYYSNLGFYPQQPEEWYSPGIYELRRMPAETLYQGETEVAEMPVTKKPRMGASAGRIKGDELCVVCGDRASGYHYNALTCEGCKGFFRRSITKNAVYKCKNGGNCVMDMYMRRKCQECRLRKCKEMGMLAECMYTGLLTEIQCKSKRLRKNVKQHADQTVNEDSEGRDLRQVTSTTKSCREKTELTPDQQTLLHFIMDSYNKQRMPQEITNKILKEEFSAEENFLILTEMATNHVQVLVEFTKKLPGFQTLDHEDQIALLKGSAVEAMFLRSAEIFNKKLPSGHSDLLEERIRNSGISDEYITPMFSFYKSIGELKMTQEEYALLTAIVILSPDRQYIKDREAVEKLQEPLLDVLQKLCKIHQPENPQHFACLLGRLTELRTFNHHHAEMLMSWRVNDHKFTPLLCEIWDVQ

O=C=Nc1ccc(Cc2ccc(N=C=O)cc2)cc1
inactive: Potency [1] | Potency [2] | Potency [3] | Potency [4] | Potency [5] | Potency [6] | Potency [7] | Potency [8] | Potency [9] | Potency [10] | Potency [11] | Potency [12] | Potency [13] | Potency [14] | Potency [15] | Potency [16] | Potency [17] | Potency [18] | activation [19] 5.29% and -5.07% | Potency [20]
-20% and 23.7%: max response [21]
